{
  "source": "ChEMBL document CHEMBL3988442",
  "about": "“University of Dundee, Small-Polar-MMV Screening Library” (2021)",
  "note": "Among all 48,000 compounds or so, about 13,000 (27%) showed an effect of 50% or more. The list shows a part of the results.",
  "data": [
    {"test_system": "Wolbachia pipientis", "assay": "Anti-Wolbachia Cell-Based Screen", "assay_type": "functional", "parameters": "scale not given: in the data most compounds retested in dose-response had high values", "conditions": "5 µM", "units": {"Percent Effect": "%"}, "values": [
      {"smiles": "COc1ccc(-n2c(COC(C)C)n[nH]c2=O)cc1", "Percent Effect": 8.862},
      {"smiles": "CCc1c(C)nc2cc(C3CCN(Cc4ccccc4F)C3)nn2c1O", "note": "(centres undefined)", "Percent Effect": -15.15},
      {"smiles": "O=C(c1cnc(-c2ccco2)s1)N1CCCCC1Cn1cccn1", "note": "(centres undefined)", "Percent Effect": 80.46},
      {"smiles": "Cc1cc(C)n(C2CCCN(C(=O)COCC(F)(F)F)C2)n1", "note": "(centres undefined)", "Percent Effect": -14.38},
      {"smiles": "Cc1nccc([C@@H]2C[C@@H]3CCN(S(=O)(=O)N(C)C)C[C@H]3O2)n1", "Percent Effect": 88.34},
      {"smiles": "CCN(CC)c1ccc2ccc(C(=O)O)cn12", "Percent Effect": -4.44},
      {"smiles": "CC1CCN(C(=O)C2CCN(S(C)(=O)=O)CC2)c2ccccc21", "note": "(centres undefined)", "Percent Effect": 3.869},
      {"smiles": "O=C(Nc1cc(F)ccc1OCC1CCCO1)NC1CC1", "note": "(centres undefined)", "Percent Effect": 110.8},
      {"smiles": "CNC(=O)c1cc2c(nc1NCC(C)C)CCN(S(C)(=O)=O)CC2", "Percent Effect": -6.713},
      {"smiles": "CCN1C(=O)C2(CCOCC2)c2cc(NC(=O)c3ccco3)ccc21", "Percent Effect": 4.939},
      {"smiles": "CCSc1ncc(CN2C[C@H]3CC[C@@H]2CN(C2CCOCC2)C3)cn1", "Percent Effect": 15.93},
      {"smiles": "O=S1(=O)C[C@@H]2[C@H](C1)N(Cc1cc(F)cc(Cl)c1)CCN2CCO", "Percent Effect": 3.698},
      {"smiles": "Cc1ccc(CN(C)C)cc1NC(=O)C1CC=CC1", "Percent Effect": -13.67},
      {"smiles": "CN(CCO)Cc1nnc(C2CCN(C(=O)c3ccccc3)CC2)n1C", "Percent Effect": 8.451},
      {"smiles": "O=C(c1ccc2cc[nH]c2c1)N1CCCN(Cc2cscn2)CC1", "Percent Effect": 102.9},
      {"smiles": "CN(C(=O)CN1CCCc2cc(F)cc(F)c21)c1ccccc1", "Percent Effect": -11.45},
      {"smiles": "Cc1c(C(=O)NS(=O)(=O)c2ccsc2)cnn1CC(C)C", "Percent Effect": 9.8},
      {"smiles": "Cc1ccc(S(=O)(=O)Nc2ccc(=O)n(C)c2)cc1", "Percent Effect": -12.63},
      {"smiles": "CCCOCC1CCN(C(=O)Cn2cccc(C(F)(F)F)c2=O)C1", "note": "(centres undefined)", "Percent Effect": -13.09},
      {"smiles": "Cc1cc(N)nc(SC2CCN(c3ccccc3)C2=O)n1", "note": "(centres undefined)", "Percent Effect": -22.79},
      {"smiles": "CSc1ccsc1C(=O)NC(C)c1ccc2c(c1)CCC(=O)N2", "note": "(centres undefined)", "Percent Effect": -17.83},
      {"smiles": "CCCc1cc(=O)[nH]c(SCc2ccccn2)n1", "Percent Effect": 119.2},
      {"smiles": "C=C(C)CN(CC)S(=O)(=O)c1c(F)cc(NC(C)=O)cc1F", "Percent Effect": 26.08},
      {"smiles": "CCc1cnc(NCC(CC)N2CCOCC2)nc1", "note": "(centres undefined)", "Percent Effect": 14.29},
      {"smiles": "Cc1cc(C)n(CC2CN(CCOc3cccc(F)c3)CCO2)n1", "note": "(centres undefined)", "Percent Effect": -4.27},
      {"smiles": "CS(=O)(=O)N1CCCC1c1cccc(Cc2ccccc2F)n1", "note": "(centres undefined)", "Percent Effect": 107.7},
      {"smiles": "O=C(CC(F)(F)F)N1C[C@@H]2CC[C@H](C1)N(Cc1ccccc1)C2=O", "Percent Effect": -3.015},
      {"smiles": "COCCN(C/C=C/c1ccccc1)Cc1ncc[nH]1", "Percent Effect": 16.38},
      {"smiles": "Nc1nc(N)c2c(n1)OC1(CCN(C(=O)CC3CCCNC3)CC1)C2", "note": "(centres undefined)", "Percent Effect": 130},
      {"smiles": "COCC1CC2(CCN(S(=O)(=O)C3CC3)CC2)CN1c1ncccn1.O=C(O)C(F)(F)F", "note": "(centres undefined)", "Percent Effect": -3.839},
      {"smiles": "OC1(CN2CCCC2)COCCN(c2noc(-c3ccccc3)n2)C1", "note": "(centres undefined)", "Percent Effect": -20.3},
      {"smiles": "Cc1oc(C(=O)Nc2cccc(Cl)c2C)cc1S(N)(=O)=O", "Percent Effect": 64.05},
      {"smiles": "O=C(c1ccc(=O)[nH]c1)N1CCCC2(C=Cc3ccccc3O2)CC1", "note": "(centres undefined)", "Percent Effect": -7.084},
      {"smiles": "COCc1nc(C(=O)N(Cc2ccccc2)CC(C)C(=O)O)cs1", "note": "(centres undefined)", "Percent Effect": 6.809},
      {"smiles": "Cn1c(CN2CCOCC2)cc(=O)c(O)c1CN1CCOCC1", "Percent Effect": 102.7},
      {"smiles": "CC(Oc1ccc(F)cc1F)C(=O)N1CCC2(CCCO2)CC1", "note": "(centres undefined)", "Percent Effect": -4.107},
      {"smiles": "O=C(NC1CCCC1)[C@H]1C[C@H]2OCC[C@H]2N(Cc2ccoc2)C1.O=C(O)C(F)(F)F", "Percent Effect": 13.19},
      {"smiles": "CCc1ccc(C(=O)N2CCCC2c2c(C)nn(C)c2OC)o1", "note": "(centres undefined)", "Percent Effect": 54.64},
      {"smiles": "CCc1nncn1CCNC(=O)Nc1ccc2c(c1)CCCO2", "Percent Effect": -5.053}
    ]}
  ]
}
